Only a sample is shown.
aSyn 5UTR act = Activators via SNCA 5'UTR binding, MLPCN | alpha-synuclein 5'UTR reporter, activators screen | activity score, % (tested at 7.5 µM), hits read low | 300,000 tested, 7.1% active | AID 1814, 2009; in the data active means activity score below about -60%
* = called active by the depositor.

What do the screens show for `CC(=O)NCCc1nc2cc(NC(=O)c3ccc(F)cc3)ccc2n1C`?
aSyn 5UTR act: -111*

How did Cc1cccc(Nc2nc(-c3ccc4c(c3)OCCO4)cs2)c1 do in these assays?
aSyn 5UTR act: -203*

Results for NC(=O)C(C(=O)/C=C/c1ccc(Cl)cc1)=C1SCCS1 ?
aSyn 5UTR act: -114*

What do the screens show for `O=C(Nc1ccc(Cl)c(S(=O)(=O)N2CCOCC2)c1)c1ccc2c(c1)OCCO2`?
aSyn 5UTR act: -65*

What do the screens show for `CC1C(=O)NN=C1C(=O)N/N=C\C(Br)=C\c1ccccc1` (stereo not given)?
aSyn 5UTR act: -134*

What do the screens show for `Cc1ccccc1SCCNC(=O)c1ccccc1Br`?
aSyn 5UTR act: -107*

What do the screens show for `Cn1cccc1CNC(=O)Nc1ccc(Cl)cc1`?
aSyn 5UTR act: -115*

Results for Cn1cc(/C=C(\NC(=O)c2ccccc2Cl)C(=O)NCCN2CCOCC2)c2ccccc21 ?
aSyn 5UTR act: -72*

What do the screens show for `CCCC(=O)N1CCCC(c2nc(-c3cccc(OC)c3)no2)C1` (stereo not given)?
aSyn 5UTR act: -84*

How did c1ccc(OCCSc2nnnn2-c2ccccc2)cc1 do in these assays?
aSyn 5UTR act: -86*

What do the screens show for `O=S(=O)([N-]c1nc2ccccc2nc1-[n+]1ccc(-c2ccncc2)cc1)c1ccccc1`?
aSyn 5UTR act: -105*

What do the screens show for `Cc1ccc(NC(=S)NCCCN2CCOCC2)cc1`?
aSyn 5UTR act: -63*

Results for COc1ccc(C2NN=C(c3ccc(C)cc3)S2)cc1 (stereo not given) ?
aSyn 5UTR act: -172*

What do the screens show for `O=C(Nc1ccccc1)Nc1nc(-c2ccccc2)cs1`?
aSyn 5UTR act: -88*

What do the screens show for `COc1cc(NC(=O)c2ccccc2Cl)ccc1NC(=O)c1cccs1`?
aSyn 5UTR act: -143*

Results for CCNC(=O)COC(=O)c1[nH]c(C)c(C(=O)OC)c1C ?
aSyn 5UTR act: -85*

Results for CCC(C)(C)C1CCC(=NNc2nc3ccccc3[nH]2)CC1 (stereo not given) ?
aSyn 5UTR act: -69*

What do the screens show for `COc1ccc(-c2nc(N/N=C(\C)c3ccc(O)cc3)c3ccccc3n2)cc1`?
aSyn 5UTR act: -92*

What do the screens show for `Nc1ccc(NC(=O)c2cccc(C(=O)Nc3ccc(N)cc3Cl)c2)c(Cl)c1`?
aSyn 5UTR act: -85*

How did O=C(c1cc(-c2ccc(Cl)c(Cl)c2)on1)N1CCOCC1 do in these assays?
aSyn 5UTR act: -151*

How did Cc1nc(-c2ccc(NC(=O)c3ccccc3Br)cc2)cs1 do in these assays?
aSyn 5UTR act: -161*

Results for COc1cccc(C(=O)/C=C/c2ccc(OCC#N)c(OC)c2)c1 ?
aSyn 5UTR act: -121*

How did Cc1cccc(C(=O)Nc2cccc(C(=O)N/N=C/c3ccc4c(c3)OCO4)c2)c1 do in these assays?
aSyn 5UTR act: -109*

How did CCC[C@H](CN[C@@H](CNC)[C@H](C)CC)NCCc1cc(C(F)(F)F)cc(C(F)(F)F)c1 do in these assays?
aSyn 5UTR act: 124

What do the screens show for `COc1cc(OC)c(C(=O)/C=C/c2ccccc2)c(O)c1O`?
aSyn 5UTR act: -92*

What do the screens show for `CCc1ccc(C2=NN(C(C)=O)C(c3ccco3)C2)cc1` (stereo not given)?
aSyn 5UTR act: -202*

How did CC1CCN(c2ccc(C(=O)NCCc3ccccc3)cn2)CC1 do in these assays?
aSyn 5UTR act: -105*

How did COc1cc2[nH]c(C(=O)Nc3ccc(F)cc3)cc2c(OC)c1OC do in these assays?
aSyn 5UTR act: -229*

How did Cc1ccoc1C(=O)Nc1cccc2ccccc12 do in these assays?
aSyn 5UTR act: -92*

Results for O=C1c2ccccc2NC(c2cccc([N+](=O)[O-])c2)N1CCc1ccccc1 (stereo not given) ?
aSyn 5UTR act: -136*

Results for Cc1cc(C)cc(NC(=O)C(=O)NCCCN2CCCC2=O)c1 ?
aSyn 5UTR act: -106*

How did Nc1nn(-c2ccccc2)c(N)c1N=Nc1ccccc1F do in these assays?
aSyn 5UTR act: -98*

Results for COc1cc(NC(=S)NC(=O)c2c(OC)cccc2OC)ccc1NC(=O)c1cccs1 ?
aSyn 5UTR act: -95*

What do the screens show for `O=C(O)c1ccc(N/N=C/c2ccc(C(F)(F)F)cc2)cc1`?
aSyn 5UTR act: 61

Results for C(=N\NC1=Nc2cccc3cccc1c23)/c1cccnc1 ?
aSyn 5UTR act: -258*

How did CC(=O)O[C@@]12CO[C@@H]1C[C@H](O)[C@@]1(C)C(=O)[C@H](O)C3=C(C)[C@@H](OC(=O)[C@H](O)[C@@H](NC(=O)OC(C)(C)C)c4ccccc4)C[C@](O)([C@@H](OC(=O)c4ccccc4)[C@H]21)C3(C)C do in these assays?
aSyn 5UTR act: 72

What do the screens show for `Cc1ccc(S(=O)(=O)/N=C(/NC(=S)Nc2ccccc2)c2ccccc2)cc1`?
aSyn 5UTR act: -126*

How did O=C(Nc1ccc(F)cc1F)c1cc2ccccc2oc1=O do in these assays?
aSyn 5UTR act: -156*

Results for Cc1ccc2oc(Nc3nc(C)cc(C)n3)nc2c1 ?
aSyn 5UTR act: -163*

How did COc1cc(/C=C/C(=O)NC(=O)c2ccccc2O)ccc1OC(C)=O do in these assays?
aSyn 5UTR act: -161*

Results for CCN(CC)CCN(C(=O)c1cc2c(ccc3ccccc32)oc1=O)c1nc2cc3c(cc2s1)OCCO3 ?
aSyn 5UTR act: 78

What do the screens show for `O=C(NCC1CCCO1)c1sc2ccccc2c1Cl` (stereo not given)?
aSyn 5UTR act: -106*

How did COCC(=O)Nc1cc(C(=O)Nc2ccccc2)ccc1Cl do in these assays?
aSyn 5UTR act: -79*

What do the screens show for `O=C(/C=C\Nc1ccc(Cl)cn1)c1ccc(Br)cc1`?
aSyn 5UTR act: -165*

How did COC(=O)/C(=C\C(=O)c1ccccc1)Nc1cccc(C(F)(F)F)c1 do in these assays?
aSyn 5UTR act: -185*

What do the screens show for `O=C(NCCC1=CCCCC1)c1cnc2n(c1=O)CCS2`?
aSyn 5UTR act: -108*

What do the screens show for `Cc1cc(NC(=O)CSc2nc(-c3ccco3)cc(C(F)(F)F)n2)no1`?
aSyn 5UTR act: 69

Results for Oc1c(CN2CCN(c3ccccc3)CC2)cc(Br)c2cccnc12 ?
aSyn 5UTR act: 85

Results for Cc1cnc(NC(=O)c2sc3ccccc3c2Cl)s1 ?
aSyn 5UTR act: 59

Results for CCOc1ccc(NC(=O)Nc2ccc3nccnc3c2)cc1 ?
aSyn 5UTR act: -96*

Results for O=C(/C=C/c1ccco1)Nc1nnc(-c2ccco2)s1 ?
aSyn 5UTR act: -117*

What do the screens show for `CS/C(N)=N/N=C/c1cc(C)ccc1O`?
aSyn 5UTR act: -94*

What do the screens show for `Cc1cccc(NC(=O)c2cc(-c3cc(C)cc(C)c3O)n[nH]2)c1`?
aSyn 5UTR act: -67*

How did CSC(C(=O)c1cc2ccccc2o1)c1ccccc1 (stereo not given) do in these assays?
aSyn 5UTR act: -88*

How did N=c1c(C(=O)NCCN2CCOCC2)cc2c(=O)n3ccccc3nc2n1CCc1ccccc1 do in these assays?
aSyn 5UTR act: -83*

How did O=C1c2ccccc2C(=O)c2cc(NC(=O)C3CC3)ccc21 do in these assays?
aSyn 5UTR act: -161*

How did COc1ccc(-c2csc(NC(=O)C3=NN(c4ccccc4)C(=O)CC3)n2)cc1 do in these assays?
aSyn 5UTR act: -86*

What do the screens show for `COc1ccc2c(c1)CCc1c(C(=O)N(C)c3ccccc3)noc1-2`?
aSyn 5UTR act: -132*

Results for CCCCN(CCCC)S(=O)(=O)c1ccc(C(=O)Nc2nnc(COC)o2)cc1 ?
aSyn 5UTR act: 62

Results for CC(=O)Nc1nnc(COc2ccc(Cl)cc2)s1 ?
aSyn 5UTR act: -109*

What do the screens show for `CC(C)N1CC(O)=C(c2nc3ccccc3[nH]2)C1=N`?
aSyn 5UTR act: -74*

Results for C=CCNC(=O)C1CCN(c2nc(C)cc(-c3ccccc3)n2)CC1 ?
aSyn 5UTR act: -97*

Results for CCC(c1nnc(SCc2nc3ccccc3s2)n1Cc1ccccc1)N(C)C (stereo not given) ?
aSyn 5UTR act: -101*

Results for CC(C)c1cc(C(=O)Nc2ccc3c(c2)OCO3)no1 ?
aSyn 5UTR act: -173*

Compound activity as filed in PubChem.
